# Results taken from PMC11024108.
# Experiments:
# [1] = biological target: Cytochrome c oxidase assembly factor 7 (UniProt Q96BR5); assay: cross-link between two proteins; affinity purification or IP with mass spectrometry; cross-linking mass spectrometry
# [2] = biological target: 14-3-3 protein zeta/delta (UniProt P63101); assay: cross-link between two proteins; cross-linking mass spectrometry
# [3] = biological target: BOS complex subunit NOMO2 (UniProt Q5JPE7); assay: as above
# [4] = biological target: AP-2 complex subunit beta (UniProt Q9DBG3); assay: as above
# Chain of AP-2 complex subunit beta (UniProt Q9DBG3) (Q9DBG3 whole entry, one chain of several): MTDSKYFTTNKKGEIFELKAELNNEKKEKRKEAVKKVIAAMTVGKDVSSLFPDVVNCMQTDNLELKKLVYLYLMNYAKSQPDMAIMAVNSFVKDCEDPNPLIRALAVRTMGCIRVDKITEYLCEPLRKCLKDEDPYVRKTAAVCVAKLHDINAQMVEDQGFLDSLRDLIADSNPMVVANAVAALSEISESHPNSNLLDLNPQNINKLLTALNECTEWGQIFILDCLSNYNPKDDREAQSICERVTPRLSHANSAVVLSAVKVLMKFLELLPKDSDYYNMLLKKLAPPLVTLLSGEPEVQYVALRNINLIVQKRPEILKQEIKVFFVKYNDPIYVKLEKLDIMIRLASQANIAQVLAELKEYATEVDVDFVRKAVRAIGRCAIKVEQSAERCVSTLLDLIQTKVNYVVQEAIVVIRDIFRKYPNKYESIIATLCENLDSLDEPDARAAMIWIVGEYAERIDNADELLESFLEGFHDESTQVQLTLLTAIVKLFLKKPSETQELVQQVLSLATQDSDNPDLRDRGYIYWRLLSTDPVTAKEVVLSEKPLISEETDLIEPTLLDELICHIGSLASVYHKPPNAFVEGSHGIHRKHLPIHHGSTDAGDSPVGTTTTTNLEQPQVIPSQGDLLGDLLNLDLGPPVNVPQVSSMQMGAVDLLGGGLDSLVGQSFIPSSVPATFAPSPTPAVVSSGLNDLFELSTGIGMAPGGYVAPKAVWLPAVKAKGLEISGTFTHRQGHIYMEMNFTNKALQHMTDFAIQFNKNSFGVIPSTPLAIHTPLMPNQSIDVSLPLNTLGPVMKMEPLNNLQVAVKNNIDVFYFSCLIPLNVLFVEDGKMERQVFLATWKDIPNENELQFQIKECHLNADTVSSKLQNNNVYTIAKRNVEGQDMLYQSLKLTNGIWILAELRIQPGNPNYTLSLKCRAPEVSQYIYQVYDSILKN
# [5] = biological target: AP2-associated protein kinase 1 (UniProt Q3UHJ0); assay: as above
# Chain of AP2-associated protein kinase 1 (Q3UHJ0 whole entry): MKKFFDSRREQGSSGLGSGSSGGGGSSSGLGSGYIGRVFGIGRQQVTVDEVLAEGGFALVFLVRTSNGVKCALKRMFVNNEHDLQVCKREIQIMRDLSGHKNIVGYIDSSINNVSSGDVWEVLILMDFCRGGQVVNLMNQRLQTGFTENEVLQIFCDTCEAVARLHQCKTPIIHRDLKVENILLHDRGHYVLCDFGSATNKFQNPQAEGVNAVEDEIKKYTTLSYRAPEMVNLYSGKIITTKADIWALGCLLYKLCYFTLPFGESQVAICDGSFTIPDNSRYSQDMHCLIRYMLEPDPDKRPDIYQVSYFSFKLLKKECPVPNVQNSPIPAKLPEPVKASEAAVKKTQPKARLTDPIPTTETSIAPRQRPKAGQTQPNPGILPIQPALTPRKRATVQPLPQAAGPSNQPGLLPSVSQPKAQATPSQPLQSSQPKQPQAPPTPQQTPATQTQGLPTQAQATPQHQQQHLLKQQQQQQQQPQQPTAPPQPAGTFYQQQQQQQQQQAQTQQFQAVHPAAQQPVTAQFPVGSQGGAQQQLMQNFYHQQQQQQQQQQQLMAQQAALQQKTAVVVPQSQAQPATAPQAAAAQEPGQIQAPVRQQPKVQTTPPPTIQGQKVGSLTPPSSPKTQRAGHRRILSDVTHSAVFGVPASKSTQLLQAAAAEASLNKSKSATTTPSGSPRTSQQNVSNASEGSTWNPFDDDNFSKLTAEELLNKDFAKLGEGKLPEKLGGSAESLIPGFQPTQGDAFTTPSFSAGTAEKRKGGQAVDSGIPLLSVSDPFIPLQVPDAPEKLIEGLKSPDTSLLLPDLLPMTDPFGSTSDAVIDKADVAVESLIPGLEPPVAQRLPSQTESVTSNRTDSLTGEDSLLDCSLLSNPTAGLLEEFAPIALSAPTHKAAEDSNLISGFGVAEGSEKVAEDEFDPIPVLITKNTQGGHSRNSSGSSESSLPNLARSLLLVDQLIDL
# [6] = biological target: Bifunctional glutamate/proline--tRNA ligase (UniProt Q8CGC7); assay: as above
# [7] = biological target: Adenylate kinase 2, mitochondrial (UniProt P54819); assay: as above
# [8] = biological target: Cytochrome c (UniProt P99999); assay: as above
# [9] = biological target: Glycerol-3-phosphate dehydrogenase, mitochondrial (UniProt P43304); assay: as above
# [10] = biological target: Actin, cytoplasmic 1 (UniProt P60710); assay: as above
# [11] = biological target: Actin-binding protein WASF1 (UniProt Q8R5H6); assay: as above
# [12] = biological target: ATP synthase F(1) complex subunit alpha, mitochondrial (UniProt P25705); assay: as above
# [13] = biological target: ATP synthase F(0) complex subunit e, mitochondrial (UniProt P56385); assay: as above
# Chain of ATP synthase F(0) complex subunit e, mitochondrial (P56385 whole entry, one chain of several): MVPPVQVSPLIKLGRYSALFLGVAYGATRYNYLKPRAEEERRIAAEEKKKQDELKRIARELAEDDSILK
# [14] = biological target: Aconitate hydratase, mitochondrial (UniProt Q99798); assay: as above
# [15] = biological target: Malate dehydrogenase, mitochondrial (UniProt P40926); assay: as above
# [16] = biological target: 2-oxoglutarate dehydrogenase-like, mitochondrial (UniProt Q9ULD0); assay: as above
# [17] = biological target: AP-3 complex subunit beta-2 (UniProt Q9JME5); assay: as above
# [18] = biological target: AP-3 complex subunit sigma-1 (UniProt Q9DCR2); assay: as above
# [19] = biological target: 3-hydroxyisobutyryl-CoA hydrolase, mitochondrial (UniProt Q6NVY1); assay: as above
# [20] = biological target: AP-2 complex subunit mu (UniProt P84091); assay: as above
# [21] = biological target: AP-2 complex subunit sigma (UniProt P62743); assay: as above
# Chain of AP-2 complex subunit sigma (P62743 whole entry, one chain of several): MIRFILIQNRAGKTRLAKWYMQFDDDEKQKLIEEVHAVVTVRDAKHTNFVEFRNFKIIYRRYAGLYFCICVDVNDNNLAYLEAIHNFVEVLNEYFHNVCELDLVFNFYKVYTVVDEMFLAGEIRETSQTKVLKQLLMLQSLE
# [22] = biological target: SH3-containing GRB2-like protein 3-interacting protein 1 (UniProt Q8VD37); assay: as above
# [23] = biological target: ATPase inhibitor, mitochondrial (UniProt Q9UII2); assay: as above
# [24] = biological target: Stress-70 protein, mitochondrial (UniProt P38646); assay: as above
# [25] = biological target: Ataxin-2 (UniProt Q99700); assay: as above
# [26] = biological target: ADP-ribosylation factor-like protein 8B (UniProt Q9NVJ2); assay: as above
# [27] = biological target: B-cell receptor-associated protein 31 (UniProt Q61335); assay: as above
# [28] = biological target: Alpha-internexin (UniProt P46660); assay: as above
# Chain of Alpha-internexin (P46660 whole entry): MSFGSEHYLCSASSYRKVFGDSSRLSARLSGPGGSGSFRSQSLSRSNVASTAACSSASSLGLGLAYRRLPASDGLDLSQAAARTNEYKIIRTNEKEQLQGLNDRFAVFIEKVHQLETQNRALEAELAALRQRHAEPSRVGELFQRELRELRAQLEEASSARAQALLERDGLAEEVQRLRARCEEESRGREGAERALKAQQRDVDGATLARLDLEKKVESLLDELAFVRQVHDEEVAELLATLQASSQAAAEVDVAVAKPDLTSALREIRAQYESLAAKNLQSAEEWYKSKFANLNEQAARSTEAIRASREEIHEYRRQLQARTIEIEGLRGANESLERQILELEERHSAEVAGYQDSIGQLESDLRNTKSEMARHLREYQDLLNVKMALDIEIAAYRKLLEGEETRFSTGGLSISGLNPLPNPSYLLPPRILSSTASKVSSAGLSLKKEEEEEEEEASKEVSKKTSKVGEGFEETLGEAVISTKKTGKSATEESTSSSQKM
# [29] = biological target: Solute carrier family 25 member 3 (UniProt Q00325); assay: as above
# Chain of Solute carrier family 25 member 3 (Q00325 whole entry): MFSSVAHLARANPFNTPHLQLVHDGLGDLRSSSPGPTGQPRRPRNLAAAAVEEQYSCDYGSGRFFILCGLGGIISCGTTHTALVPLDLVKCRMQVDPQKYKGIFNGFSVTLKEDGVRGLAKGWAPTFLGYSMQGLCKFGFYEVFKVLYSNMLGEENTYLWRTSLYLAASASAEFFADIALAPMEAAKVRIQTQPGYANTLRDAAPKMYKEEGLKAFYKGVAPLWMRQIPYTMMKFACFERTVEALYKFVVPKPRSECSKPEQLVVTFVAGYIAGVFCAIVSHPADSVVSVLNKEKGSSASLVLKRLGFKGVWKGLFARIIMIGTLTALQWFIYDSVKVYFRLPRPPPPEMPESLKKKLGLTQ
# [30] = biological target: AP-3 complex subunit mu-1 (UniProt Q9Y2T2); assay: as above
# [31] = biological target: ADP/ATP translocase 2 (UniProt P51881); assay: as above
# [32] = biological target: Alpha-actinin-2 (UniProt Q9JI91); assay: as above
# [33] = biological target: ATP synthase F(0) complex subunit 8 (UniProt P03928); assay: as above
# Chain of ATP synthase F(0) complex subunit 8 (P03928 whole entry, one chain of several): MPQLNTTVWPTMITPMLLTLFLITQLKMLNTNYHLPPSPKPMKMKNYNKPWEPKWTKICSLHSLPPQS
# [34] = biological target: Trifunctional enzyme subunit alpha, mitochondrial (UniProt P40939); assay: as above
# [35] = biological target: Trifunctional enzyme subunit beta, mitochondrial (UniProt P55084); assay: as above
# [36] = biological target: Neurofilament heavy polypeptide (UniProt P19246); assay: as above
# [37] = biological target: Neurofilament medium polypeptide (UniProt P08553); assay: as above
# [38] = biological target: 14-3-3 protein zeta/delta (UniProt P63104); assay: as above
# [39] = biological target: ATP synthase peripheral stalk subunit d, mitochondrial (UniProt Q9DCX2); assay: as above
# Chain of ATP synthase peripheral stalk subunit d, mitochondrial (Q9DCX2 whole entry): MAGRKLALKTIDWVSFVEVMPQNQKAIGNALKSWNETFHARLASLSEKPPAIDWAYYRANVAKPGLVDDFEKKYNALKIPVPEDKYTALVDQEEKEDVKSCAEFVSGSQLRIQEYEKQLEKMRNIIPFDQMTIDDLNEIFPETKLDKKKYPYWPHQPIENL
# [40] = biological target: Elongation factor Tu, mitochondrial (UniProt P49411); assay: cross-linking mass spectrometry
# [41] = biological target: Large ribosomal subunit protein bL12m (UniProt P52815); assay: cross-linking mass spectrometry
# [42] = biological target: Large ribosomal subunit protein mL45 (UniProt Q9BRJ2); assay: cross-linking mass spectrometry
# [43] = biological target: Leucine-rich PPR motif-containing protein, mitochondrial (UniProt P42704); assay: cross-linking mass spectrometry
# [44] = biological target: 3-hydroxyacyl-CoA dehydrogenase type-2 (UniProt Q99714); assay: cross-link between two proteins; cross-linking mass spectrometry
# [45] = biological target: ATP synthase peripheral stalk subunit OSCP, mitochondrial (UniProt P48047); assay: as above
# [46] = biological target: Acyl-coenzyme A thioesterase 9, mitochondrial (UniProt Q9Y305); assay: as above
# [47] = biological target: Alpha-aminoadipic semialdehyde dehydrogenase (UniProt P49419); assay: as above
# [48] = biological target: Aspartate--tRNA ligase, mitochondrial (UniProt Q6PI48); assay: as above
# [49] = biological target: Delta(3,5)-Delta(2,4)-dienoyl-CoA isomerase, mitochondrial (UniProt Q13011); assay: as above
# [50] = biological target: Elongation factor G, mitochondrial (UniProt Q96RP9); assay: as above
# [51] = biological target: Heat shock protein 75 kDa, mitochondrial (UniProt Q12931); assay: as above
# [52] = biological target: Hydroxyacyl-coenzyme A dehydrogenase, mitochondrial (UniProt Q16836); assay: as above
# [53] = biological target: Isocitrate dehydrogenase [NAD] subunit alpha, mitochondrial (UniProt P50213); assay: as above
# [54] = biological target: NADH dehydrogenase [ubiquinone] 1 alpha subcomplex subunit 5 (UniProt Q16718); assay: as above
# [55] = biological target: Polyribonucleotide nucleotidyltransferase 1, mitochondrial (UniProt Q8TCS8); assay: as above
# [56] = biological target: Presequence protease, mitochondrial (UniProt Q5JRX3); assay: as above
# [57] = biological target: Stomatin-like protein 2, mitochondrial (UniProt Q9UJZ1); assay: as above
# [58] = biological target: Succinate-semialdehyde dehydrogenase, mitochondrial (UniProt P51649); assay: as above
# [59] = biological target: Transcription factor A, mitochondrial (UniProt Q00059); assay: as above
# [60] = biological target: Tyrosine--tRNA ligase, mitochondrial (UniProt Q9Y2Z4); assay: as above
# [61] = biological target: Zeta-crystallin (UniProt Q08257); assay: as above
# [62] = biological target: Annexin A11 (UniProt P50995); assay: as above
# [63] = biological target: AP-2 complex subunit beta (UniProt P63010); assay: as above
# [64] = biological target: AP-2 complex subunit mu (UniProt Q96CW1); assay: as above
# [65] = biological target: Epidermal growth factor receptor substrate 15-like 1 (UniProt Q9UBC2); assay: as above
# [66] = biological target: Phosphatidylinositol-binding clathrin assembly protein (UniProt Q13492); assay: as above
# [67] = biological target: Amphiphysin (UniProt Q7TQF7); assay: as above
# [68] = biological target: ATP-dependent 6-phosphofructokinase, platelet type (UniProt Q9WUA3); assay: as above
# [69] = biological target: Brain acid soluble protein 1 (UniProt Q91XV3); assay: as above
# [70] = biological target: P2X purinoceptor 7 (UniProt Q9Z1M0); assay: as above
# [71] = biological target: Charged multivesicular body protein 3 (UniProt Q9Y3E7); assay: cross-linking mass spectrometry
# [72] = biological target: Charged multivesicular body protein 2b (UniProt Q9UQN3); assay: cross-link between two proteins; cross-linking mass spectrometry
# [73] = biological target: COMM domain-containing protein 8 (UniProt Q9CZG3); assay: as above
# [74] = biological target: Calnexin (UniProt P27824); assay: as above
# [75] = biological target: Transmembrane emp24 domain-containing protein 10 (UniProt P49755); assay: as above
# [76] = biological target: Calreticulin (UniProt P27797); assay: as above
# Chain of ATP synthase peripheral stalk subunit d, mitochondrial, O75947 (O75947 whole entry): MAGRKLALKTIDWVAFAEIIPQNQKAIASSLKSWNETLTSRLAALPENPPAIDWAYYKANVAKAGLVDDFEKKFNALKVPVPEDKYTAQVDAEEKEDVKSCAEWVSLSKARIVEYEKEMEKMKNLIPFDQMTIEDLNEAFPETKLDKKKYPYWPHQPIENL
# Chain of Glyceraldehyde-3-phosphate dehydrogenase, P16858 (P16858 whole entry): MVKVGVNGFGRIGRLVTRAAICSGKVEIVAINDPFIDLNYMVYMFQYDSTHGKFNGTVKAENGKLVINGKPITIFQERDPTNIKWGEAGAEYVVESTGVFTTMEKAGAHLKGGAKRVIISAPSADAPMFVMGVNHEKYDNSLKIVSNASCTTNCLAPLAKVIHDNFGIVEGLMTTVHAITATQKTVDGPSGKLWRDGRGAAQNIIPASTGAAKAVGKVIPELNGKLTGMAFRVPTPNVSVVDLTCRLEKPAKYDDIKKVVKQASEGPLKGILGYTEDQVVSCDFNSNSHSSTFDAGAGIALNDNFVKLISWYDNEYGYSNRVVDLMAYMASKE
# Chain of 14-3-3 protein zeta/delta (UniProt P63101) (P63101 whole entry, stated change not applied): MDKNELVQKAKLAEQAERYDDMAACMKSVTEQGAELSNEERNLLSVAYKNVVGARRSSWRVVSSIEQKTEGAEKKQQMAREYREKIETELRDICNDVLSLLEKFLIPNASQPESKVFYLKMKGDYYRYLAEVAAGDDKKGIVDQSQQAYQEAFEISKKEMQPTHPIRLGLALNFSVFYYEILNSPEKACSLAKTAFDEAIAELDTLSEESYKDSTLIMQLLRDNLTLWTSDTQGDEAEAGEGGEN
# Chain of Peptidyl-prolyl cis-trans isomerase B, P23284 (P23284 whole entry): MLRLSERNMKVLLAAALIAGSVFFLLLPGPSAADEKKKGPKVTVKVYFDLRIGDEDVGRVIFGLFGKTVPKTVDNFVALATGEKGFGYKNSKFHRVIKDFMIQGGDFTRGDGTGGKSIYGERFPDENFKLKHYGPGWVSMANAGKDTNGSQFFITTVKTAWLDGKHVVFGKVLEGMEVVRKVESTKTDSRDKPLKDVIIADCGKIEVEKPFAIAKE
# Chain of Trifunctional enzyme subunit alpha, mitochondrial, P40939 (P40939 whole entry): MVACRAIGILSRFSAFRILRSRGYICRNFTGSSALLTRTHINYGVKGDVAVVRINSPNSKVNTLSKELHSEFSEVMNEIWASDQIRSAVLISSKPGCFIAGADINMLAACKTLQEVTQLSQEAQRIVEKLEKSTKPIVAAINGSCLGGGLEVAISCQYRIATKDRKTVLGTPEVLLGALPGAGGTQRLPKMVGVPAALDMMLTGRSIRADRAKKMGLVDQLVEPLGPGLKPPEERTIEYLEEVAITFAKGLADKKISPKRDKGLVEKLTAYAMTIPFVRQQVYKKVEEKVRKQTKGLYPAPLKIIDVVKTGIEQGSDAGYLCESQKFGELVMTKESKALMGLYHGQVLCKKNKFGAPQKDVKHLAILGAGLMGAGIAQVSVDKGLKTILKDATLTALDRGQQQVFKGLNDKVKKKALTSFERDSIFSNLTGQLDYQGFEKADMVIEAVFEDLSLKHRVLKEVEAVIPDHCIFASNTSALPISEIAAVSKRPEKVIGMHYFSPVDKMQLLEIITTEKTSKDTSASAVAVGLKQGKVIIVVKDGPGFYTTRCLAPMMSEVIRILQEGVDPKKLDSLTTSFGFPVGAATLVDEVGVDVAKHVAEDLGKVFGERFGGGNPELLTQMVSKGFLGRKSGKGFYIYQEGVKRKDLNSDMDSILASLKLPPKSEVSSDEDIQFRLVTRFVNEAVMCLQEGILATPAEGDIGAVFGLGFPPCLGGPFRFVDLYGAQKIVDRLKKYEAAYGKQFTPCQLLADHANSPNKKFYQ
substance,measurement,setting,value
"Cytochrome c oxidase assembly factor SCO2, O43819",listed as a hit,[1],yes
"14-3-3 protein gamma, P61982",listed as a hit,[2],yes
"BOS complex subunit NOMO3, P69849",listed as a hit,[3],yes
"AP-2 complex subunit mu, P84091",listed as a hit,[4],yes
same,listed as a hit,[5],yes
"Isoleucine--tRNA ligase, cytoplasmic, Q8BU30",listed as a hit,[6],yes
"Prohibitin 1, P35232",listed as a hit,[7],yes
same,listed as a hit,[8],yes
same,listed as a hit,[9],yes
"WD repeat-containing protein 1, O88342",listed as a hit,[10],yes
"Cytoplasmic FMR1-interacting protein 2, Q5SQX6",listed as a hit,[11],yes
"ATP synthase peripheral stalk subunit b, mitochondrial, P24539",listed as a hit,[12],yes
"Trifunctional enzyme subunit beta, mitochondrial, P55084",listed as a hit,[13],yes
"Fumarate hydratase, mitochondrial, P07954",listed as a hit,[14],yes
same,listed as a hit,[15],yes
"2-oxoglutarate dehydrogenase complex component E1, Q02218",listed as a hit,[16],yes
"Adaptin ear-binding coat-associated protein 1, Q9CR95",listed as a hit,[4],yes
"AP-3 complex subunit delta-1, O54774",listed as a hit,[17],yes
same,listed as a hit,[18],yes
"Mitochondrial-processing peptidase subunit alpha, Q10713",listed as a hit,[19],yes
"AP-1 complex subunit beta-1, O35643",listed as a hit,[20],yes
same,listed as a hit,[21],yes
same,listed as a hit,[22],yes
"AP-2 complex subunit alpha-1, P17426",listed as a hit,[4],yes
same,listed as a hit,[5],yes
"ATP synthase F(1) complex subunit gamma, mitochondrial, P36542",listed as a hit,[23],yes
same,listed as a hit,[24],yes
"Ataxin-2-like protein, Q8WWM7",listed as a hit,[25],yes
"14-3-3 protein epsilon, P62259",listed as a hit,[2],yes
"AP-2 complex subunit mu, Q96CW1",listed as a hit,[26],yes
"B-cell receptor-associated protein 29, Q61334",listed as a hit,[27],yes
"Adenylyl cyclase-associated protein 1, P40124",listed as a hit,[10],yes
"Neurofilament heavy polypeptide, P19246",listed as a hit,[28],yes
"Trifunctional enzyme subunit alpha, mitochondrial, P40939",listed as a hit,[13],yes
same,listed as a hit,[29],yes
"AP-3 complex subunit beta-1, O00203",listed as a hit,[30],yes
"ADP/ATP translocase 1, P48962",listed as a hit,[31],yes
"Synaptopodin, Q8CC35",listed as a hit,[32],yes
"ATP synthase peripheral stalk subunit d, mitochondrial, O75947",listed as a hit,[33],yes
same,listed as a hit,[34],yes
same,listed as a hit,[35],yes
"Neurofilament light polypeptide, P08551",listed as a hit,[28],yes
same,listed as a hit,[36],yes
same,listed as a hit,[37],yes
"14-3-3 protein gamma, P61981",listed as a hit,[38],yes
"ATP synthase peripheral stalk subunit F6, mitochondrial, P97450",listed as a hit,[39],yes
"Malate dehydrogenase, mitochondrial, P40926",listed as a hit,[40],yes
same,listed as a hit,[41],yes
same,listed as a hit,[42],yes
same,listed as a hit,[43],yes
same,listed as a hit,[44],yes
same,listed as a hit,[45],yes
same,listed as a hit,[46],yes
same,listed as a hit,[47],yes
same,listed as a hit,[48],yes
same,listed as a hit,[49],yes
same,listed as a hit,[50],yes
same,listed as a hit,[51],yes
same,listed as a hit,[52],yes
same,listed as a hit,[53],yes
same,listed as a hit,[54],yes
same,listed as a hit,[55],yes
same,listed as a hit,[56],yes
same,listed as a hit,[29],yes
same,listed as a hit,[57],yes
same,listed as a hit,[58],yes
same,listed as a hit,[59],yes
same,listed as a hit,[60],yes
same,listed as a hit,[61],yes
"Neurofilament medium polypeptide, P08553",listed as a hit,[28],yes
"Annexin A7, P20073",listed as a hit,[62],yes
"AP-2 complex subunit alpha-2, O94973",listed as a hit,[63],yes
same,listed as a hit,[64],yes
same,listed as a hit,[65],yes
same,listed as a hit,[66],yes
"Myc box-dependent-interacting protein 1, O08539",listed as a hit,[67],yes
"ATP-dependent 6-phosphofructokinase, muscle type, P47857",listed as a hit,[68],yes
"Glyceraldehyde-3-phosphate dehydrogenase, P16858",listed as a hit,[69],yes
same,listed as a hit,[70],yes
"SH3-containing GRB2-like protein 3-interacting protein 1, Q8VD37",listed as a hit,[4],yes
"Charged multivesicular body protein 1a, Q9HD42",listed as a hit,[71],yes
same,listed as a hit,[72],yes
"COMM domain-containing protein 1, Q8K4M5",listed as a hit,[73],yes
"Peptidyl-prolyl cis-trans isomerase B, P23284",listed as a hit,[74],yes
same,listed as a hit,[75],yes
"Endoplasmic reticulum chaperone BiP, P11021",listed as a hit,[76],yes
